Results: PubChem BioAssay (EPA / NIEHS)
Where “and” joins values, the source holds several entries; their conditions need not be identical. Equal values may be shown once. The source holds several records for some structures; these can differ, active in one and inactive in another. Calls of active or inactive are those of the source. Rule for the calls: active = hit-call score of the fitted dose curve at least 0.9, where 1 is the maximum; inactive = score below 0.9.

Columns and labels:
[1] = read-out: Tissue Factor, F3 (gene 2152); test: BSK_CASM3C_TissueFactor: BioMAP Diversity Plus: CASM3C Assay for Tissue Factor Biomarker Activity (AID 2283052); conditions: primary human coronary artery smooth muscle cells; actives raise or lower the signal;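 note: cell surface tissue factor protein level read by ELISA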
[2] = read-out: Interferon-gamma inducible Protein 10 (IP10), CXCL10 (gene 3627); test: BSK_hDFCGF_IP10: BioMAP Diversity Plus: hDFCGF Assay for Interferon-gamma inducible Protein 10 (IP10) Biomarker Activity (AID 2283053); conditions: primary human foreskin fibroblasts; actives raise or lower the signal
How it was run: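 Primary foreskin fibroblasts, human; 24 h compound exposure; IP-10 by ELISA; bidirectional fit vs DMSO.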

[3] = read-out: Urokinase-type plasminogen activator receptor (uPAR), PLAUR (gene 5329); test: BSK_CASM3C_uPAR: BioMAP Diversity Plus: CASM3C Assay for Urokinase-type plasminogen activator receptor (uPAR) Biomarker Activity (AID 2283054); conditions: primary human coronary artery smooth muscle cells; actives raise or lower the signal;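 note: cell-surface uPAR protein level quantified by ELISA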
[4] = read-out: Vascular cell adhesion molecule 1 (VCAM1), VCAM1 (gene 7412); test: BSK_CASM3C_VCAM1: BioMAP Diversity Plus: CASM3C Assay for Vascular cell adhesion molecule 1 (VCAM1) Biomarker Activity (AID 2283055); conditions: primary human coronary artery smooth muscle cells; actives raise or lower the signal;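 note: VCAM-1 protein level quantified by ELISA on the cells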
[5] = read-out: Epidermal growth factor receptor (EGFR), EGFR (gene 1956); test: BSK_hDFCGF_EGFR: BioMAP Diversity Plus: hDFCGF Assay for Epidermal growth factor receptor (EGFR) Biomarker Activity (AID 2283057); conditions: primary human foreskin fibroblasts; actives raise or lower the signal
How it was run: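 hDFCGF system, primary human foreskin fibroblasts; compound 24 h; EGFR measured by ELISA; DMSO = negative control/baseline; bidirectional fitting.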

[6] = read-out: Interleukin-8 (IL8), CXCL8 (gene 3576); test: BSK_hDFCGF_IL8: BioMAP Diversity Plus: hDFCGF Assay for Interleukin-8 (IL8) Biomarker Activity (AID 2283058); conditions: primary human foreskin fibroblasts; actives raise or lower the signal
How it was run: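 Cells used are human skin primary fibroblasts. Chemical is added, cultures run 24 h, then IL-8 is quantified by ELISA, and gain or loss versus DMSO control is fitted in both directions.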

[7] = read-out: Macrophage colony-stimulating factor (MCSF), CSF1 (gene 1435); test: BSK_hDFCGF_MCSF: BioMAP Diversity Plus: hDFCGF Assay for Macrophage colony-stimulating factor (MCSF) Biomarker Activity (AID 2283060); conditions: primary human foreskin fibroblasts; actives raise or lower the signal
How it was run: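 Primary human foreskin fibroblasts dosed with chemical; 24 h later, M-CSF quantified by ELISA; curves fitted in both directions vs DMSO negative control.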

[8] = BSK_hDFCGF_SRB: Viability Assessment in the BioMAP Diversity Plus: hDFCGF Assay (AID 2283061); conditions: primary human foreskin fibroblasts;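 note: cells exposed to compound for 24 h before the read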
How it was run: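 Readout is SRB absorbance at 560 nm, reflecting total protein in parallel cultures of human foreskin fibroblasts harvested 24 h after chemical dosing. Activity was fitted bidirectionally relative to DMSO.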

[9] = read-out: TIMP metallopeptidase inhibitor 1 (TIMP1), TIMP1 (gene 7076); test: BSK_hDFCGF_TIMP1: BioMAP Diversity Plus: hDFCGF Assay for TIMP metallopeptidase inhibitor 1 (TIMP1) Biomarker Activity (AID 2283062); conditions: primary human foreskin fibroblasts; actives raise or lower the signal
How it was run: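 Human skin fibroblasts (primary), hDFCGF system; compound exposure 24 h; TIMP-1 by ELISA; bidirectional fit vs DMSO negative control; overt cytotoxicity by SRB in parallel wells.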

[10] = read-out: Monokine induced gamma interferon (MIG), CXCL9 (gene 4283); test: BSK_hDFCGF_MIG: BioMAP Diversity Plus: hDFCGF Assay for Monokine induced gamma interferon (MIG) Biomarker Activity (AID 2283063); conditions: primary human foreskin fibroblasts; actives raise or lower the signal
How it was run: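 Chemicals were added to primary human foreskin fibroblast cultures, which were sampled 24 h later. MIG levels were then quantified by ELISA and responses fitted in both directions relative to DMSO.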

[11] = read-out: Matrix Metallopeptidase 1 (MMP1), MMP1 (gene 4312); test: BSK_hDFCGF_MMP1: BioMAP Diversity Plus: hDFCGF Assay for Matrix Metallopeptidase 1 (MMP1) Biomarker Activity (AID 2283064); conditions: primary human foreskin fibroblasts; actives raise or lower the signal
How it was run: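 Primary human foreskin fibroblasts in the hDFCGF system were dosed with test chemical, and MMP1 was measured by ELISA 24 h later. Values come from bidirectional curve fitting against the DMSO baseline.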

[12] = read-out: Vascular cell adhesion molecule 1 (VCAM1), VCAM1 (gene 7412); test: BSK_hDFCGF_VCAM1: BioMAP Diversity Plus: hDFCGF Assay for Vascular cell adhesion molecule 1 (VCAM1) Biomarker Activity (AID 2283065); conditions: primary human foreskin fibroblasts; actives raise or lower the signal;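 for AC50: VCAM-1 protein level quantified by ELISA after 24 h chemical exposure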
How it was run: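 Human foreskin fibroblast primary cells, chemical exposure 24 h; VCAM-1 by ELISA; bidirectional fit, DMSO = negative control/baseline.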

[13] = read-out: Plasminogen activator inhibitor-1 (PAI1), SERPINE1 (gene 5054); test: BSK_hDFCGF_PAI1: BioMAP Diversity Plus: hDFCGF Assay for Plasminogen activator inhibitor-1 (PAI1) Biomarker Activity (AID 2283066); conditions: primary human foreskin fibroblasts; actives raise or lower the signal
How it was run: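 Primary dermal fibroblasts (human foreskin), hDFCGF system; compound 24 h; PAI-1 by ELISA; bidirectional fit vs DMSO control.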

[14] = read-out: Intercellular Adhesion Molecule 1 (ICAM1), ICAM1 (gene 3383); test: BSK_KF3CT_ICAM1: BioMAP Diversity Plus: KF3CT Assay for Intercellular Adhesion Molecule 1 (ICAM1) Biomarker Activity (AID 2283067); conditions: primary human keratinocytes with fibroblasts; actives raise or lower the signal
How it was run: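 ICAM-1 levels are measured by ELISA 24 h after dosing a primary human co-culture of keratinocytes and foreskin fibroblasts. Activity in either direction is fitted relative to DMSO vehicle.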

[15] = read-out: Interferon-gamma inducible Protein 10 (IP10), CXCL10 (gene 3627); test: BSK_KF3CT_IP10: BioMAP Diversity Plus: KF3CT Assay for Interferon-gamma inducible Protein 10 (IP10) Biomarker Activity (AID 2283068); conditions: primary human keratinocytes with fibroblasts; actives raise or lower the signal
How it was run: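 In a primary skin co-culture of keratinocytes and fibroblasts, IP-10 is quantified by ELISA at 24 h after dosing. SRB staining of parallel wells monitors overt toxicity. Curves are fitted both directions against DMSO.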

[16] = BSK_KF3CT_SRB: Viability Assessment in the BioMAP Diversity Plus: KF3CT Assay (AID 2283069); conditions: primary human keratinocytes with fibroblasts;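 note: total protein by sulforhodamine B staining as a cytotoxicity measure; read 24 h after compound addition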
How it was run: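 Human primary keratinocyte plus foreskin fibroblast co-culture exposed to chemicals for 24 h. Total protein measured by 0.1% sulforhodamine B staining after 10% TCA fixation, read at 560 nm; bidirectional fitting versus DMSO baseline.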

[17] = read-out: Interleukin-1 alpha (IL1a), IL1A (gene 3552); test: BSK_KF3CT_IL1a: BioMAP Diversity Plus: KF3CT Assay for Interleukin-1 alpha (IL1a) Biomarker Activity (AID 2283070); conditions: primary human keratinocytes with fibroblasts; actives raise or lower the signal
How it was run: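 Human keratinocyte plus foreskin fibroblast primary co-culture, sampled 24 h after chemical dosing. IL-1a measured by ELISA; responses fitted bidirectionally against DMSO baseline (negative control), so gain or loss of signal both count.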

[18] = read-out: TIMP metallopeptidase inhibitor 2 (TIMP2), TIMP2 (gene 7077); test: BSK_KF3CT_TIMP2: BioMAP Diversity Plus: KF3CT Assay for TIMP metallopeptidase inhibitor 2 (TIMP2) Biomarker Activity (AID 2283071); conditions: primary human keratinocytes with fibroblasts; actives raise or lower the signal
How it was run: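 Cells: human keratinocytes co-cultured with foreskin fibroblasts. Treat with chemical, 24 h. Measure TIMP-2 by ELISA; fit curves bidirectionally vs DMSO baseline.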

[19] = read-out: Collagen III, COL3A1 (gene 1281); test: BSK_hDFCGF_CollagenIII: BioMAP Diversity Plus: hDFCGF Assay for Collagen III Biomarker Activity (AID 2283056); conditions: primary human foreskin fibroblasts; actives raise or lower the signal
How it was run: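 ELISA read-out of collagen III from human skin fibroblast cultures sampled 24 h post-dosing. Values were derived by bidirectional fitting relative to the DMSO vehicle control.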

[20] = BSK_hDFCGF_Proliferation: Cell Proliferation Assessment in the BioMAP Diversity Plus: hDFCGF Assay (AID 2283059); conditions: primary human foreskin fibroblasts;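 note: curves fitted for both rise and fall of signal versus DMSO baseline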
How it was run: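 Primary human foreskin fibroblasts, sub-confluent; […]; 10% TCA fix, 0.1% SRB stain, A560 total protein. Gain/loss fitted bidirectionally vs DMSO control.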

Measured: AC50

S=C(S)NCCNC(=S)S.[Mn+2].[S-]C([S-])=NCCN=C([S-])[S-].[Zn+2]
active: [1] 4.17 µM [middle of 4 runs] | [2] 10.4 µM | [7] 1.41 µM | [12] 5.37 µM and 12.4 µM
inactive: [1] | [2] | [3] | [4] | [5] | [6] | [7] | [8] | [9] | [10] | [11] | [12] | [13] | [14] | [15] | [16] | [17] | [18]

CCCCCOC(=O)COc1cc(N2C(=O)C3=C(CCCC3)C2=O)c(F)cc1Cl
active: [2] 17.9 µM | [4] 5.55 µM | [19] 15.4 µM | [7] 20 µM | [10] 4.64 µM | [12] 14 µM | [15] 31.9 µM | [18] 13.4 µM
not listed: [20]
inactive: all other assays above

COCCO
inactive: [1] | [2] | [3] | [4] | [19] | [5] | [6] | [7] | [8] | [9] | [10] | [11] | [12] | [13] | [14] | [15] | [16] | [17] | [18]
active: [17] 0.8 µM

CC(=O)[C@H]1CC[C@H]2[C@@H]3CCC4=CC(=O)CC[C@]4(C)[C@H]3CC[C@]12C
active: [19] 24 µM
not listed: [17] | [20]
inactive: all other assays above

O=C(c1ccc(O)cc1O)c1ccc(O)cc1O
not listed: [20]
inactive: all other assays above

CCOC(=O)c1ccc(O)cc1
not listed: [19] | [20]
inactive: all other assays above

CCSC(=O)N(CC(C)C)CC(C)C
active: [5] 5.32 µM
not listed: [19]
inactive: all other assays above

CCOC(=O)C(C)Oc1ccc(Oc2nc3ccc(Cl)cc3o2)cc1 (centres undefined)
active: [11] 20 µM
not listed: [19] | [20]
inactive: all other assays above

CCCCC(CC)COC(=O)c1ccccc1C(=O)O (centres undefined)
active: [2] 11 µM | [7] 9.84 µM | [10] 13.8 µM | [12] 10.2 µM
not listed: [19] | [20]
inactive: all other assays above

COC(=O)c1cccc(C)c1S(=O)(=O)NC(=O)Nc1nc(OCC(F)(F)F)nc(N(C)C)n1
not listed: [19] | [20]
inactive: all other assays above

CN(C)C(=O)Nc1ccc(Cl)c(Cl)c1
not listed: [19] | [20]
inactive: all other assays above

CCCCOCCOCCOCc1cc2c(cc1CCC)OCO2
active: [3] 20 µM | [7] 12.9 µM | [8] 25.3 µM | [11] 3.97 µM
not listed: [19] | [20]
inactive: all other assays above

c1ccc(Nc2ccccc2)cc1
active: [5] 34.1 µM
not listed: [19]
inactive: all other assays above
